Compound activity deposited in PubChem BioAssay by National Center for Advancing Translational Sciences (NCATS).
This is a sample that favours compounds with a hit; in the whole collection about 1.7% have one here.
TRPML1 inh – human mucolipin-1 channel inhibition; TRPML1-inducible cells, Ca2+ dye fluorescence, FDSS; active compounds read low; inhibition of EC80 agonist-evoked calcium signal; activity change, negative = inhibition, % (concentration not given with the values); hit rate 0.02% among 390,000; in the data active means activity change below about -50%; inconclusive means between about -30% and that limit;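 further: stimulus is agonist 54-4 at its EC80 concentration; on the % scale 0 is the no-effect control and ±100 the full control effect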
Target sequence (Q9GZU1 whole entry, looked up): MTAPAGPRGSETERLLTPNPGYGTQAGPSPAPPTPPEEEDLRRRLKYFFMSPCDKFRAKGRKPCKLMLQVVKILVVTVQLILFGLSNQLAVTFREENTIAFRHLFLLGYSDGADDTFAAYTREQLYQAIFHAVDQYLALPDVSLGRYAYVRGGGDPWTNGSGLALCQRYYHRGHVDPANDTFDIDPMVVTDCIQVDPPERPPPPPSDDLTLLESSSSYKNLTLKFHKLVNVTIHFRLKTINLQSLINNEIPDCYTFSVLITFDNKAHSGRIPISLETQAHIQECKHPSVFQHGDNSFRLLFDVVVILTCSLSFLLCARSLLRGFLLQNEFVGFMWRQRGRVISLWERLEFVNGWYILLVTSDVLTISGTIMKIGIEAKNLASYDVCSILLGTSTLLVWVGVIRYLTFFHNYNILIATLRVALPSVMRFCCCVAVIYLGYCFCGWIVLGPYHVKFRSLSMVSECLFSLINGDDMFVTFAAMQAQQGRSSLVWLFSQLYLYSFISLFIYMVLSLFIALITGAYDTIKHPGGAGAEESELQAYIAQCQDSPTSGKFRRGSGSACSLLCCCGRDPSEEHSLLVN
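Calcium fluorescence in TRPML1-DL cells induced overnight with Tet: a 110 s read after compound pin addition, then a 110 s antagonist read after challenge with 54-4 at 4 uM final (EC80).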
hERG WT inh – blocks the wildtype human KCNH2 potassium channel; AID 720551; U2OS, BacMam KCNH2, thallium flux FluxOr; active compounds read low; activity change, % at 1.84 µM; hit rate 0.37% among 340,000;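 active means maximum activity change below -70%; inconclusive means maximum activity change between -70% and -50%; inactive means maximum activity change above -50%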; further: on the % scale 0 is the no-effect control and ±100 the full control effect
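U2OS cells were transduced with wild-type KCNH2 virus (2.03 x 10^8 / mL) for 4 h at room temperature, then cultured overnight at 37 C. Thallium flux was read with FluxOr dye. Rate constants were normalized to DMSO controls.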
TRHR enhancer – TRH receptor (human) allosteric enhancement | P34981 | TRHR cells, fluo-8 calcium fluorescence, EC20 TRH enhancement | enhancement, % at 2 µM | hit rate 0.66% among 360,000; in the data active means enhancement above about 30%; further: 0% is about no effect
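Enhancer read-out: after compound pinning and an initial kinetic agonist-mode read, an EC20 of TRH (10 nM final) was injected and fluo-8 calcium signal (Ex 480/Em 530) followed at 1 s/cycle for 100 cycles in TRHR-expressing cells.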
KCNH2 3.1 inh – KCNH2 3.1 (human) potassium channel inhibition; AID 720553; hit rate 0.95% among 340,000; U2OS KCNH2 3.1, thallium flux FluxOr; active compounds read low; activity change, % (tested at about 1.8 µM);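 active means maximum activity change below -70%; inconclusive means maximum activity change from -70% to -50%; inactive means maximum activity change above -50%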;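 further: thallium influx rate constant from kinetic fluorescence after stimulation buffer; on the % scale 0 is the no-effect control and ±100 the full control effect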
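Virally transduced U2OS (3.1 isoform, 4 h infection in dark at RT) → overnight 37 C → FluxOr + Red40 in HBSS/HEPES, 45 min → stimulation buffer, 2 min kinetic read → rate constant vs DMSO controls.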
TRHR agonist – activates the human TRH receptor; P34981; hit rate 0.18% among 360,000; TRHR cells, calcium flux fluo-8, FDSS agonist mode; activation, % at 2 µM; in the data active means activation above about 30%; further: 0% is about no effect
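Fluo-8-loaded TRHR cells; 10 s baseline, compound added, kinetic Ca2+ fluorescence read 1/s, agonist mode.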
TRPML1 agonist – activates the human TRPML1 channel | TRPML1-expressing cells, Ca2+ dye fluorescence, FDSS | activation, % (concentration not given with the values) | hit rate 0.12% among 410,000 | AID 624414 | Q9GZU1; in the data active means activation above about 50%; inconclusive means mostly about 30% to 49%; further: 0% is about no effect
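Kinetic FDSS Ca2+ read in Tet-induced TRPML1-DL cells (ABD Ca8 dye plus quencher, 45-90 min RT loading): baseline, then compound, then 110 s agonist window; EC80 agonist 54-4 at 4uM final added afterwards for a 110 s antagonist window.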
* marks the source's active call; other numbers are inactive results; ? = inconclusive; nt = no result given.

SMILES	TRPML1 inh	hERG WT inh	TRHR enhancer	KCNH2 3.1 inh	TRHR agonist	TRPML1 agonist
CC(=O)c1ccc(N2CCN(c3ccc(C(F)(F)F)cn3)CC2)cc1	77.3	-138.8*	-3.5	-200.0*	0.6	-0.1
Cc1ccc2nc(-c3cccnc3)oc2c1	90.9	-221.4*	0.5	-179.5*	0.0	0.1
COc1cc(C(=O)N/N=C/c2ccc(OC)c(CN3CCN(c4ccc(F)cc4)CC3)c2)ccc1O	-12.5	nt	-6.6	-104.6*	-0.5	1.0
C=CCN1N=C(/C=C/c2ccc(C)cc2)CCC1=O	24.2	1.6	1.6	-108.4*	-0.4	2.7
O=C(NC(Cc1ccccc1)C(=O)O)/C(=C/c1ccccc1)NC(=O)c1ccccc1 (centres undefined)	-3.5	6.7	-9.7	1.9	-0.1	-1.9
COC(=O)N/N=C(\C)c1ccc(-n2ccnc2)cc1	2.8	nt	40.7*	4.3	0.1	-0.7
CCCCN1C(=O)C(CC(=O)NCc2cccs2)CC(C(=O)N(C)C)=C1C (centres undefined)	-53.4*	-2.6	nt	-17.1	nt	0.2
Cc1ccc(C)c(CNC(=O)c2ccc3c(c2)nc2n3CCCCC2)c1	22.3	nt	-3.7	nt	0.1	0.1
O=C(NCC1CC1)Nc1ccc(Cl)cc1	-7.7	3.0	0.0	6.6	-0.3	0.2
COc1ccc(C2=NN(S(C)(=O)=O)C(c3cn(-c4ccccc4)nc3-c3cccs3)C2)cc1 (centres undefined)	29.3	nt	-1.9	nt	5.5	2.7
Cn1c(N)c(C(=O)c2cc(-c3ccccn3)nc3ccccc23)c(=O)[nH]c1=O	7.3	-101.2*	4.1	-0.5	-0.3	-0.1
Cc1cccc(C)c1NC(=O)Cn1nnnc1N	8.4	-3.9	-2.3	-90.8*	-0.6	-0.8
COc1ccccc1CN(CC(=O)NCc1ccc(F)cc1)C(=O)c1csnn1	-0.9	-0.8	-12.2	-81.9*	-0.8	-0.1
Cc1ccc(C)c(NC(=O)CSc2n[nH]c(-c3ccccn3)n2)c1	-6.9	-6.4	-3.4	4.1	1.1	0.0
COc1ccc(CCNC(=O)C(=O)Nc2ccc(C)c(C)c2)cc1	-8.2	nt	31.9*	nt	-0.5	-0.4
COc1ccc(C(=O)NCCc2csc(-c3ccc(Cl)cc3)n2)c(OC)c1	-24.4	nt	36.4*	nt	0.5	2.1
Cc1cccc(C)c1NC(=O)CN	-4.5	2.8	0.6	-14.8	-0.2	-0.9
Cc1ccccc1CS(=O)(=O)CCC(=O)NCCCN1CCN(c2ccccc2F)CC1	8.0	36.2	5.5	-9.9	0.0	0.6
CCCN(CC1CC1)C(=O)COC(=O)c1oc2c(F)cccc2c1C	11.9	3.4	3.3	5.1	1.0	0.3
Cc1ccc(C2C3=C(CC(C)(C)CC3=O)OC3=C2C(=O)CC(C)(C)C3)cc1	-2.4	1.2	6.0	-85.0*	-0.5	1.1
Cc1ccc(S(=O)(=O)N2CCN(C(=O)COC(=O)COc3ccc(Cl)cc3C)CC2)c(C)c1	8.6	-1.8	nt	-14.6	nt	1.7
COc1ccc(NC(=O)Nc2cn(CC(C)C)c(=O)c3ccccc23)c(OC)c1	7.8	nt	-11.7	nt	-1.1	1.9
CCC(=O)N1CCc2cc(Br)cc(S(=O)(=O)CCC(=O)N3CCN(c4cccc(C(F)(F)F)c4)CC3)c21	-8.0	nt	-3.8	nt	-0.2	-0.4
C=C[C@@H]1c2cc(C)ccc2N(S(=O)(=O)c2ccc(C)cc2)[C@H](c2ccc(C(C)(F)F)cc2)C1(C#N)C#N	nt	nt	nt	nt	nt	50.6*
C/C(=N\NC(=O)CCCNc1ccc(C)cc1)c1ccccn1	10.1	3.1	32.1*	1.5	-0.7	-0.5
SMILES	TRPML1 inh	hERG WT inh	TRHR enhancer	KCNH2 3.1 inh	TRHR agonist	TRPML1 agonist
CC1CCC(N2CC(=O)N(C3CCCCC3)C(c3ccc(F)cc3)C2=O)CC1 (centres undefined)	5.2	nt	4.2	nt	2.2	2.3
COc1cc(N/N=C(\C)c2ccc(O)c(C)c2)nc(-c2ccccc2)n1	12.7	-9.3	34.4*	-7.1	-0.4	1.6
O=C(c1ccccc1Cl)N(Cc1ccco1)c1ccccn1	11.1	nt	-3.9	nt	-0.8	0.0
C=CCn1c(CCNC(=O)c2cccs2)nnc1SCC(=O)c1ccc(Cl)cc1	-1.1	25.7	-4.8	-97.6*	-1.0	4.1
O=C(c1ccsc1)N1CCCC(Nc2cccc(F)c2)C1 (centres undefined)	-17.7	-0.3	0.6	-0.4	-1.0	1.1
CCc1cc(/C(Cc2cscn2)=N\O)c(O)cc1O	-10.7	2.0	30.1*	-7.2	1.4	-0.6
Nc1cnn(Cc2ccc(F)cc2)c1	5.3	22.0	-2.9	-1.5	0.0	1.3
CCC(=O)NC(c1ccc(C)s1)c1cc(Cl)c2cccnc2c1O (centres undefined)	nt	nt	3.8	nt	1.2	nt
CCCC(=O)Nc1c2c(nn1-c1ccccc1)CSC2	-5.5	6.9	0.9	-113.6*	-0.4	0.4
OC(COC(c1ccc(Cl)cc1)c1ccc(Cl)cc1)CN1CCc2ccccc2C1 (centres undefined)	-2.7	-70.7*	4.8	nt	1.3	1.2
COC(=O)c1sc(S(=O)(=O)N2CCC(C)CC2)c(C(=O)OC)c1C	-1.2	-3.2	-6.7	0.9	0.5	-0.5
O=C(CCN1CCN(Cc2ccccc2)CC1)Nc1ccc(OCc2ccccc2)cc1	?	-38.9	1.1	-95.0*	0.0	-0.3
CN1CCN(CC(O)COC(c2ccc(Cl)cc2)c2ccc(Cl)cc2)CC1 (centres undefined)	1.9	8.7	0.0	-93.9*	6.1	5.9
COC(=O)C(CC(C)C)NC(=O)c1ccc([N+](=O)[O-])cc1 (centres undefined)	-13.2	-22.2	-2.1	-11.4	0.3	0.8
CC(C)(C)n1ncc2c(=O)n(CC(=O)N3CCCC3)cnc21	3.3	-17.0	2.8	3.3	0.8	-1.1
CCc1nn(CC(=O)NCC(C)c2ccccc2)c(=O)c2cc3c(OC)cccc3n12 (centres undefined)	-13.0	nt	8.9	nt	-0.2	-0.8
COc1ccc(C(=O)Nc2nc3n(n2)C(c2ccc(Cl)cc2)C=C(c2ccccc2)N3)cc1OC (centres undefined)	-1.5	nt	7.4	nt	30.4*	13.9
COc1cccc(CN2CCCC(C(=O)N3CCCCC3)C2)c1OC (centres undefined)	-25.1	-4.8	32.5*	1.3	-1.5	0.3
O=C(CC1SC(=Nc2ccc(OC(F)F)cc2)N(CCN2CCOCC2)C1=O)Nc1ccc(F)cc1F (centres undefined)	9.8	-101.3*	1.1	-113.6*	1.5	1.5
COCC(=O)N(Cc1cc2cc(C)ccc2[nH]c1=O)c1cccc(C)c1C	10.8	2.3	3.4	4.3	0.3	-0.1
CC(OC(=O)c1c2c(nc3ccccc13)/C(=C\c1ccc3c(c1)OCO3)CCC2)C(=O)Nc1ccc(S(N)(=O)=O)cc1 (centres undefined)	1.4	4.2	0.7	-0.1	96.4*	?
Cc1cccc(CCN(CC(=O)NCc2ccc(F)cc2)C(=O)c2csnn2)c1	13.3	-2.7	-5.5	-107.7*	-0.6	0.6
CN1CCN(c2ccc(NC(=S)NC(=O)c3cccc4ccccc34)cc2)CC1	6.7	17.3	9.5	-79.4*	1.5	0.4
